From PubChem BioAssay AID1347426 (Functional Genomics Laboratory (NCATS/FGL), 2020)
Among all 31,000 sequences or so, about 1,400 (4.5%) were called active. Many of the other results were omitted from the sample, so actives are more common in it than they were. A number with no mark means an inactive call.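 The calls were made as follows: active = median seed-adjusted z-score above 1 or below -1; inactive = the rest.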

experiment: Novel Modifiers of Survival Motor Neuron (SMN) Protein: Gene Identification via Genome-wide siRNA Screen; conditions: HEK293T SMN2-luciferase reporter, siRNA knockdown, 72 h; actives lie on both sides;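 also: luminescence tracks full-length SMN protein made from the SMN2 reporter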
Procedure, shortened: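 siRNA screen, 10418 genes ×3 siRNAs; 1 pmol/well, lipid reverse transfection into HEK293T SMN2-luc reporter line. 72 h, 37 °C, 5% CO2; ONE-Glo readout. Data: neg-ctrl normalized, log10, MAD; hit = MAD >1.0 or < -1.0.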

Going from GCUUUGAAACUACAGAUGATT against HNRNPA3 to GAAGGUUUACAAGGACUUATT against KLK7, the median seed-adjusted z-score falls from 0.915 to 0.

Going from GCAGAGAUCAGCAACGUGATT against KRT77 to GCACUUAUGCUGAUGAAGATT against ZNF398, the median seed-adjusted z-score rises from -0.0863 to 0.119.

First: CAAACGUAUUAGUUCAGCATT against KIF20B
Second: GGACAAGUAGCAAAGCGAATT against SLC7A14
The median seed-adjusted z-score of the first is lower: 0 for the first, 0.132 for the second.

Compared with CAACAACCUUACACGAGUATT against LRIG2, GAAGAAAUGUUGUUCGAAUTT against KAL1 is lower in median seed-adjusted z-score: 0.386 for the first, 0.0824 for the second.

First: CGCCUGGUCUAUGAACUUUTT against SCARF1
Second: GAAGUGUUUGAAUCUCGUATT against AKAP3
The median seed-adjusted z-score of the first is lower: -0.324 for the first, 0.0138 for the second.

Going from GUCUCGUAGUGUUAUGUCUTT against GBA2 to GAUACAUGAAGGUAUACAATT against POLR3G, the median seed-adjusted z-score falls from 0.143 to -0.485.

Compared with AGAAAGUGUACGACCCAAATT against NUCB1, GAGUGCAAUUGGAACCUGATT against ARHGAP30 is lower in median seed-adjusted z-score: 0.232 for the first, 0.0946 for the second.

First: GCAUGAACAUUACGGAUAUTT against CARS
Second: GGUGGUACAAGAGAACGAATT against JARID2
The median seed-adjusted z-score of the first is lower: 0 for the first, 0.115 for the second.

Compared with GAAAUAUACUUCAGAUUCATT against SP2, GCUCAUUCCUUUUCGAGCATT against PEG3 is higher in median seed-adjusted z-score: -0.617 for the first, 0.5 for the second.

Compared with GAUUCACAUCGUCAAGAAATT against ZNF317, GAUAUGACCGCGAAACCAATT against RPA4 is higher in median seed-adjusted z-score: 0.087 for the first, 0.132 for the second.

First: GCUCCACACUGAUGAAUCATT against ZNF250
Second: GGCUAACUACUGAGCUGAATT against C1RL
The median seed-adjusted z-score of the first is higher: -0.00985 for the first, -0.148 for the second.

Going from GGGAAUUUCUGACCUAGUATT against ABCD3 to CGUGGAAGAUUUUCACAGATT against ZNF174, the median seed-adjusted z-score rises from -0.24 to 0.035.

First: GAUCUACCGAAUACAAGAATT against GPR171
Second: CCACACCAUUAUGACCAUUTT against FUT1
The median seed-adjusted z-score of the first is lower: -0.449 for the first, 0.000845 for the second.

First: GAAGGGUUAUCGUCGGGAATT against SLC6A6
Second: CCAUCGAGUUCAUCGAUAATT against DUSP8
The median seed-adjusted z-score of the first is higher: 0.0448 for the first, -0.0326 for the second.

Compared with GUUCAUCUCUUGUAAGGAUTT against CABP5, GCCUCAGAAUUUAAUCAAATT against ALB is lower in median seed-adjusted z-score: 0.372 for the first, -0.153 for the second.

Going from GUGUCUCUGCUCUAAGUAATT against B4GALT1 to AGCUUAUGCAUUUGGCAAATT against APBA3, the median seed-adjusted z-score falls from 0 to -0.119.

Going from GGAGCAGACGGUGACCAAATT against CIB3 to CAUAUGAUCCAGACAAGAATT against ZNF425, the median seed-adjusted z-score falls from 0.234 to 0.0841.

Compared with GAGUCUGUGGUGUACCUAATT against SALL4, GAGAAGAACUCGUACCUCUTT against ZNF783 is higher in median seed-adjusted z-score: -0.344 for the first, 0.284 for the second.

First: CCGUGUCCAGGAACCUAUATT against LPHN3
Second: GCUGUGCUAUGGGAGUUAATT against ADH1A
The median seed-adjusted z-score of the first is lower: -0.0576 for the first, 0.624 for the second.

Going from GAACUUAGCUAAAUUGACUTT against BCHE to CUUAGACUGUUUCCACUUATT against PARK2, the median seed-adjusted z-score rises from 0.117 to 0.146.

Compared with GCCUAUGAUUUAGGACUAATT against MNDA, CUGUUCUGCUUAUAUGGAATT against HNRPLL is lower in median seed-adjusted z-score: 0.232 for the first, 0 for the second.

Compared with GAAACAUCCGUGAAAGAGATT against RABL4, GAUACUAGCUAUUUUGACATT against MAST2 is higher in median seed-adjusted z-score: -0.154 for the first, 0.27 for the second.

First: CUAACGUAGAGGAAGCAUUTT against RAB11B
Second: CACUUAUACUAAGCACCAATT against CCNB1
The median seed-adjusted z-score of the first is lower: -0.857 for the first, 0.163 for the second.

Compared with CUCUGGAUUUUGAUAGUUUTT against PPARGC1A, GUACUUCCAUAGACAGGAATT against CECR1 is higher in median seed-adjusted z-score: -0.0953 for the first, 0.00187 for the second.

First: CGAAUGCUGAGGCUACAAATT against SLC9A5
Second: CAAAUCCUGUCUAACAAAATT against MYH7
The median seed-adjusted z-score of the first is lower: -0.545 for the first, 0.659 for the second.

First: GUUCAUAUGUGACAUCUUUTT against ZFP36L1
Second: GUAGGUGAGUGGAAAUUCATT against DRD2
The median seed-adjusted z-score of the first is lower: -0.933 for the first, -0.0273 for the second.

Going from GGAAGGUUGCUAUAGUGGATT against SSX2IP to GAAUUCGCUUCAUCCAUUUTT against POMT2, the median seed-adjusted z-score falls from -0.0799 to -0.614.

Going from GUAACACCGUUGAAGCUAATT against E2F8 to CUGCUCACCCUUUACAUCATT against KIF12, the median seed-adjusted z-score falls from 0.209 to 0.0971.

Going from CAGUCCCAAUUUCCACUUUTT against PCDHB2 to CCAGGUCUCGAAAACCAAATT against EN2, the median seed-adjusted z-score rises from 0 to 0.319.

Compared with CAGUGUUAGUCAUAUCGUATT against DHX36, CCUCGGCUCCAGCAAAUCATT against CACNB1 is higher in median seed-adjusted z-score: 0.165 for the first, 0.225 for the second.

Going from GUGGGUAACUGGAACAAAATT against MFGE8 to GCCUUGCGCUAAAUCUCGATT against NSD1, the median seed-adjusted z-score falls from 0.0367 to -0.372.

First: GCAUUAACCCAAUUGCUCUTT against EDNRB
Second: GAGCAGUCGCGAGAAGAUUTT against PPP1R12C
The median seed-adjusted z-score of the first is higher: 0.119 for the first, -0.535 for the second.

Going from CCGUCAAAGUGAUCAACAATT against IKZF3 to GCCUCCCACUACUUUGAAATT against IL2RB, the median seed-adjusted z-score rises from 0.0181 to 0.333.

Compared with GCAUGUCCAAUGUUCCAUATT against ACAT1, UAAUAAAGCGGAUUCUAGATT against THAP7 is higher in median seed-adjusted z-score: -0.848 for the first, -0.0317 for the second.

Compared with GUCGAGUAUUCAUCCGAGATT against DHX57, CGAUAGCACCUUCCUGUUUTT against GALT is higher in median seed-adjusted z-score: -0.138 for the first, 0.484 for the second.

Compared with GCUUACAUAGCAAAUCUAATT against ST8SIA2, GAUCCGCACGGACUGCUUUTT against ACVRL1 is lower in median seed-adjusted z-score: 0.516 for the first, -0.361 for the second.

Going from GAAAUCUUCUUACGAAAAATT against XPO7 to “GACAGGACGUGAACAUGCATT against SLC22A18AS”, the median seed-adjusted z-score falls from 0.546 to 0.0382.

First: GCAGCAAGAAGGUAGCACATT against ZNF598
Second: GUCUUUACUCUUCAACUGATT against THBS4
The median seed-adjusted z-score of the first is lower: -0.303 for the first, -0.28 for the second.

Compared with GCAACUCAAAGGUGAUAAATT against CCNK, CUACUUUUAUCUUGCAUAATT against ZNF264 is higher in median seed-adjusted z-score: -0.717 for the first, 0.617 for the second.

Compared with GGACUCUACUGCUAAAGUATT against TBC1D8B, GAAAAACGGUGACCGUCAATT against MYO9B is higher in median seed-adjusted z-score: -0.985 for the first, -0.0287 for the second.

First: CAGUUUGCUCUAUCAGUAATT against PSTPIP2
Second: CGCUGAAGUUUGUCCCUAATT against SEPX1
The median seed-adjusted z-score of the first is higher: 0.0136 for the first, -0.0545 for the second.

Compared with CAGUGUGGAUACUAAUAAATT against PMVK, CAAUCACCGCUGUGGUAAATT against UCP1 is lower in median seed-adjusted z-score: 0.269 for the first, -0.0744 for the second.

Compared with CGAGGUGACUGGUACAAGATT against NDUFV1, GGAUGAUUUAGAAUUGUCATT against ATP6V0C is higher in median seed-adjusted z-score: -0.653 for the first, -0.389 for the second.

Compared with CCAUGUUCAGUUCCAAGGATT against CORO1A, GGUGAUCACCAAGAUCAAATT against ADCY3 is lower in median seed-adjusted z-score: 0.569 for the first, -0.294 for the second.

Sequence AGAAGUCUGUUGCUAUGCATT against GNB5 has a median seed-adjusted z-score of -0.535.

For CCCUGGACGCUGAUGAGUUTT against CAPS, the median seed-adjusted z-score was -1.25 (active).
In the case of CUUGGAUGAUGGCAAGACATT against TCEB2, the median seed-adjusted z-score is reported as 1.28 (active).
With CCAAGCCUCUUUCCUACAATT against GPR52 the median seed-adjusted z-score was -1.17 (active).
For GGAUUUGCCUUACCACUAATT against PPP2R5C, the median seed-adjusted z-score was 1.14 (active).
For CCAGAAGCGAAUCACCACATT against POLR2F, the median seed-adjusted z-score was -3.52 (active).
With AGUCCAAGGUGAUUACGCUTT against CPSF1 the median seed-adjusted z-score was 3.29 (active).
In the case of CCAGUGAUGUAAGUUCUUATT against GCG, the median seed-adjusted z-score is reported as -1.18 (active).
In the case of GGCUUAAUGUGGUGAUGUUTT against COL7A1, the median seed-adjusted z-score is reported as 1.08 (active).
With GGGAGACCUCGAUCGUGAATT against RASA4 the median seed-adjusted z-score was -1.11 (active).
With GGCAAGUGCUUCACUCAAATT against ZNF665 the median seed-adjusted z-score was 1.13 (active).
In the case of UGAUUGCACGAACAGCAAATT against MED21, the median seed-adjusted z-score is reported as -1.3 (active).
In the case of CAACCAACAUUUACAUAUUTT against OPRK1, the median seed-adjusted z-score is reported as -1.08 (active).
In the case of GGAGAGUUAAGAUCAAUGUTT against KCNB2, the median seed-adjusted z-score is reported as 1.22 (active).
In the case of GGUGCUACGUUAGACCAGUTT against SNRPA1, the median seed-adjusted z-score is reported as -2.71 (active).
In the case of CAGUGUUCGUUCAACCCUATT against ZNF665, the median seed-adjusted z-score is reported as 1.13 (active).
With CAACGAAGAGGGCAUGUUUTT against MEOX2 the median seed-adjusted z-score was 1.36 (active).
For GGCUCAAUGUGGACUACAATT against HS3ST1, the median seed-adjusted z-score was 1.21 (active).
With CUACGAUUCUGGUGGAAUATT against TRRAP the median seed-adjusted z-score was -1.25 (active).
In the case of CUACACCUGUUUCAACAGATT against USPL1, the median seed-adjusted z-score is reported as -1.87 (active).
